KCNQ2 inh – blocks the rat KCNQ2 potassium channel; O88943; CHO-K1 KCNQ2, FluxOR thallium flux, 20 min; stronger effect = lower value; B-score at 10 µM; 310,000 tested, 1.1% active; AID 2156;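 active means fluorescence ratio B-score at most minus 3 library SDs, with starting brightness B-score within 2 library SDs, cut at about -5.5 in these data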
KCNQ2 pot – enhances the rat KCNQ2 potassium channel | CHO-K1 KCNQ2, FluxOR thallium flux fluorescence; stronger effect = higher value | 310,000 tested, 0.54% active | O88943 | B-score at 10 µM | AID 2239;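 active means fluorescence ratio B-score at least 3 SD of library B-scores, with initial fluorescence B-score within 3 of them, cut at about 5.3 in these data; same plate scores as AID 2156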;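 further: B-score of peak minus minimum over baseline fluorescence ratio after K+ and Tl+ stimulus; positive B-score means potentiation of KCNQ2 with more thallium influx and brighter signal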
KCNQ2 block conf – rat KCNQ2 channel inhibition, confirmatory screen; shares compounds with KCNQ2 inh; KCNQ2-expressing cells, thallium flux; stronger effect = lower value; activity change, negative = inhibition, % at 10 µM; 1,000 tested, 57% active;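 further: 0% = vehicle wells and values are ratio percent relative to vehicle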
KCNQ1 spec – human KCNQ1 activity in KCNQ2 inhibitor specificity screen. shares compounds with KCNQ2 inh. KCNQ1-expressing cells, FluxOR thallium flux fluorescence; stronger effect = lower value. activity change, negative = inhibition, % at 10 µM. 1,000 tested, 15% active;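 active means activity change at least 3 SD of negative controls below their mean in both duplicate wells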;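 further: CHO cells stably transfected with KCNQ1 and depolarized by potassium stimulus; peak minus minimum fluorescence over baseline after thallium addition; 0% = vehicle negative control and -100% = blank without thallium stimulus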
Target sequence (P51787 whole entry, looked up): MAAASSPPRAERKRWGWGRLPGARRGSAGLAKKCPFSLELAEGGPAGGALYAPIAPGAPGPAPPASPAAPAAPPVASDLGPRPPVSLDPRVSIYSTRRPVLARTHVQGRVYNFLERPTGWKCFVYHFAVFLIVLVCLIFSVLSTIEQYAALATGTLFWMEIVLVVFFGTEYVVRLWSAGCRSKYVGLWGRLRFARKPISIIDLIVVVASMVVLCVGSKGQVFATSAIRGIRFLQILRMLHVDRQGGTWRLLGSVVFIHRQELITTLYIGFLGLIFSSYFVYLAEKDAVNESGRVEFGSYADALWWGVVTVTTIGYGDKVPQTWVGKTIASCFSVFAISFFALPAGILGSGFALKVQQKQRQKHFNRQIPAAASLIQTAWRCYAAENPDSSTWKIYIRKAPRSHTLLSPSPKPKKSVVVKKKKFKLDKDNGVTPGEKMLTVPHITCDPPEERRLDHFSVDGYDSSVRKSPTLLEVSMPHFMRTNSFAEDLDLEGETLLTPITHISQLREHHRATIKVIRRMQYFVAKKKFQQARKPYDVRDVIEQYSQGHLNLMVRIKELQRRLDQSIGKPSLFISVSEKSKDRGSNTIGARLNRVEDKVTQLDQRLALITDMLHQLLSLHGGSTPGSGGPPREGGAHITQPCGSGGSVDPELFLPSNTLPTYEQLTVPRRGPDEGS
CHO Tl ctr – activity in parental CHO cells lacking KCNQ2; thallium flux counter-screen; stronger effect = lower value; activity change, % at 10 µM; AID 493029; shares compounds with KCNQ2 inh; 1,000 tested, 14% active;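 further: 0% = vehicle negative controls with stimulus buffer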
KCNQ2 inh confirm – blocks rat KCNQ2 current in automated patch clamp. shares compounds with KCNQ2 inh. KCNQ2-expressing cells. calls only at 10 µM. 550 tested, 49% active
Starred values were filed as active, the others as inactive. Sampled rows, rich in hits. Any-hit rate of the full collection: about 1.6%. Unless noted, how the calls were made is not given here.

Results for Brc1cccc(/C=N/Nc2nc(N3CCCCC3)nc(N3CCCCC3)n2)c1 ?
KCNQ2 inh: -6.89*; KCNQ2 pot: -6.89; KCNQ2 block conf: -19.0%*; KCNQ1 spec: inactive; CHO Tl ctr: inactive; KCNQ2 inh confirm: inactive

Results for Cc1ccc2cc(C(c3nnnn3C3CCCC3)N(Cc3ccccc3)Cc3ccco3)c(=O)[nH]c2c1 (stereo not drawn) ?
KCNQ2 inh: inactive

Results for COc1ccc(CNC(=O)C/C(C)=N/NC(=O)COc2ccc(Br)cc2)cc1 ?
KCNQ2 inh: inactive

What do the screens show for `O=C(NCC(=O)N1CCC2(CC1)NCCc1[nH]cnc12)c1cccc(Cl)c1`?
KCNQ2 inh: inactive

What do the screens show for `COC(=O)c1ccc(CN2CCC(n3nccc3NC(=O)C3CCCC3)CC2)cc1`?
KCNQ2 inh: inactive; KCNQ2 pot: 0.06

Results for CC1=C(C(=O)NC(C)c2ccc3c(c2)OCCO3)C2(CCC(C)CC2)OC1=O (stereo not drawn) ?
KCNQ2 inh: -10.5*; KCNQ2 pot: -10.5; KCNQ2 block conf: -26.5%*; KCNQ1 spec: inactive; CHO Tl ctr: inactive; KCNQ2 inh confirm: active

Results for COc1ccc(/C=C/C(=O)c2ccccc2)cc1COc1ccc(F)cc1 ?
KCNQ2 inh: -6.64*; KCNQ2 pot: -6.64; KCNQ2 block conf: inactive; KCNQ1 spec: inactive; CHO Tl ctr: inactive

How did O=C(CNS(=O)(=O)c1ccccc1)N/N=C/c1ccccc1[N+](=O)[O-] do in these assays?
KCNQ2 inh: inactive; KCNQ2 pot: 0.27

How did CC(=O)N1CCOc2ccc(S(=O)(=O)NCCc3ccc(C)cc3)cc21 do in these assays?
KCNQ2 inh: inactive

What do the screens show for `COc1ccc(C(=O)NCCc2cccc(Cl)c2)cc1OC1CCN(C(C)=O)CC1`?
KCNQ2 inh: inactive; KCNQ2 pot: 0.78

How did c1ccc(CN(Cc2cccs2)C(c2cccs2)c2nnnn2C2CCCC2)cc1 (stereo not drawn) do in these assays?
KCNQ2 inh: -8.19*; KCNQ2 pot: -8.19; KCNQ2 block conf: inactive; KCNQ1 spec: inactive; CHO Tl ctr: inactive

Results for Cc1ccc(NC(=O)OCCN2CCN(Cc3ccccc3)CCC2=O)cc1C ?
KCNQ2 inh: inactive

How did N#Cc1c(-c2ccccc2)cc(-c2ccccc2)nc1SCCC(=O)O do in these assays?
KCNQ2 inh: inactive; KCNQ2 pot: 0.26

Results for COc1cccc(CSc2nc3sc(C)c(C)c3c(=O)n2Cc2ccco2)c1 ?
KCNQ2 inh: -8.81*; KCNQ2 pot: -8.81; KCNQ2 block conf: -28.0%*; KCNQ1 spec: inactive; CHO Tl ctr: inactive; KCNQ2 inh confirm: inactive

Results for Cc1c(OCC(=O)C(C)(C)C)ccc2c(-c3ccccc3)cc(=O)oc12 ?
KCNQ2 inh: inactive

Results for CCCn1c(SCC(=O)NCC)nc2sc3c(c2c1=O)CCC3 ?
KCNQ2 inh: inactive

What do the screens show for `CCOC(=O)c1cnn(C)c1NC(=O)c1ccc(Cl)cc1Cl`?
KCNQ2 inh: inactive

What do the screens show for `COc1cccc(/C=N/n2c(-c3cc(C)[nH]n3)n[nH]c2=S)c1OC`?
KCNQ2 inh: inactive

How did O=C(N/C=C\c1ccccc1)NCc1ccc(Cl)cc1 do in these assays?
KCNQ2 inh: -7.01*; KCNQ2 pot: -7.01; KCNQ2 block conf: inactive; KCNQ1 spec: inactive; CHO Tl ctr: inactive

Results for CN(C(=O)c1ccccc1[N+](=O)[O-])c1ccccc1C(=O)NCc1ccccc1 ?
KCNQ2 inh: inactive; KCNQ2 pot: 0.61

Results for CC(=O)OC1CC2(C)/C(=N\O)CCC2C2CCc3cc(O)ccc3C12 (stereo not drawn) ?
KCNQ2 inh: inactive; KCNQ2 pot: 1.39

How did C=CCn1c(NCc2cc(Cl)ccc2O)nc2ccccc21 do in these assays?
KCNQ2 inh: inactive

How did O=C(COc1ncnc2ccc(Br)cc12)N1CCOCC1 do in these assays?
KCNQ2 inh: inactive; KCNQ2 pot: 0.98

Results for CN1C(CC(=O)Nc2ccc(Cl)cc2Cl)c2ccccc2CC1(C)C (stereo not drawn) ?
KCNQ2 inh: inactive

How did Cc1ccc(-c2cc(C(=O)N3CCCc4ccccc43)c3ccccc3n2)cc1 do in these assays?
KCNQ2 inh: -6.86*; KCNQ2 pot: -6.86; KCNQ2 block conf: inactive; KCNQ1 spec: inactive; CHO Tl ctr: inactive

How did O=C1c2ccccc2C(O)(c2ccccc2)N1CCc1ccccc1 (stereo not drawn) do in these assays?
KCNQ2 inh: -8.44*; KCNQ2 pot: -8.44; KCNQ2 block conf: -24.0%*; KCNQ1 spec: inactive; CHO Tl ctr: inactive; KCNQ2 inh confirm: active

How did COc1c(/C=N/Nc2nc(N3CCCCC3)nc(N3CCCCC3)n2)cccc1[N+](=O)[O-] do in these assays?
KCNQ2 inh: inactive

Results for CCOC(=O)C(=O)NN=C(c1ccccc1)c1ccccc1 ?
KCNQ2 inh: inactive; KCNQ2 pot: 0.05

How did Cn1c(CC(=O)Nc2ccccc2F)nnc1SCC(=O)NC1=NCCS1 do in these assays?
KCNQ2 inh: inactive; KCNQ2 pot: 0.8

Results for Nc1nnc(SCC(=O)c2ccccc2)s1 ?
KCNQ2 inh: inactive; KCNQ2 pot: 0.86

How did O=C(NCc1ccccn1)c1ccc(NS(=O)(=O)c2cccc(Cl)c2)cc1 do in these assays?
KCNQ2 inh: inactive

What do the screens show for `Cc1cccc(NC(=O)CN2C(=O)CCS(=O)(=O)c3ccccc32)c1C`?
KCNQ2 inh: inactive; KCNQ2 pot: 0.17

What do the screens show for `Cc1cc(C)cc(NC(=O)C(=S)NCc2ccccc2)c1`?
KCNQ2 inh: inactive

What do the screens show for `COC(=O)N(NC(=O)C(O)(c1ccccc1)c1ccccc1)c1ccccc1`?
KCNQ2 inh: -6.99*; KCNQ2 pot: -6.99; KCNQ2 block conf: inactive; KCNQ1 spec: inactive; CHO Tl ctr: inactive

Results for Cc1cc(C)c2c(N)c(C(=O)c3ccccc3)sc2n1 ?
KCNQ2 inh: inactive

How did COC(=O)c1ccc2c(=O)n(CCN3CCOCC3)c(SCC(=O)Nc3ccc(OC)cc3OC)nc2c1 do in these assays?
KCNQ2 inh: inactive

What do the screens show for `CCOc1ccc2oc(C(=O)N3CCN(c4ccccc4OCC)CC3)c(C)c2c1`?
KCNQ2 inh: -9.78*; KCNQ2 pot: -9.78; KCNQ2 block conf: inactive; KCNQ1 spec: inactive; CHO Tl ctr: inactive

What do the screens show for `CCc1ccc(C(=O)COC(=O)c2cccnc2Cl)cc1`?
KCNQ2 inh: inactive

How did CC(=O)c1ccc(NC(=O)C(C)OC(=O)c2cccc(-n3cnnn3)c2)cc1 (stereo not drawn) do in these assays?
KCNQ2 inh: inactive; KCNQ2 pot: 0.27

How did O=C(NNC(=O)c1cc(-c2cccnc2)nc2ccccc12)Nc1ccc(Cl)cc1 do in these assays?
KCNQ2 inh: -9.76*; KCNQ2 pot: -9.76; KCNQ2 block conf: -27.0%*; KCNQ1 spec: inactive; CHO Tl ctr: inactive; KCNQ2 inh confirm: inactive

Source: PubChem (Johns Hopkins Ion Channel Center)
